Experimental data as given in PubChem BioAssay (Tox21).
Records with an inconclusive call do not appear. Where a call stands in place of a potency, no number is given. The source made the active and inactive calls. Unless noted, calls come from the whole dose curve; as a rule, active = well fitted curve in the direction sought with a large enough effect in the repeat runs; inconclusive = weak or mixed curves; inactive = no such curve, though single readings can be large; an effect the other way counts as inactive or inconclusive.

Experiments:
[1] = qHTS assay to identify small molecule agonists of the peroxisome proliferator-activated receptor delta (PPARd) signaling pathway - cell viability counter screen (AID 743211); note: nearly all actives have a fitted effect of over 55% in size; note: potency is the fitted concentration of half-maximal effect
Method in brief: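 Counter screen for cytotoxicity run in parallel with the PPARd reporter screen. Beta-lactamase reporter HEK293H cells exposed to compounds 17 h; ATP-based CellTiter-Glo luminescence quantified viability.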

[2] = biological target: Peroxisome proliferator-activated receptor delta (Homo sapiens) (UniProt Q03181); test: qHTS assay to identify small molecule agonists of the peroxisome proliferator-activated receptor delta (PPARd) signaling pathway (AID 743212; calls by dose curve)
Method in brief: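 A PPARd-bla HEK293H line with beta-lactamase under an Upstream Activator Sequence is treated with compounds at 37 C. Substrate loading for 2 h at room temperature precedes the fluorescence measurement.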

[3] = qHTS assay to identify small molecule antagonists of the peroxisome proliferator-activated receptor delta (PPARd) signaling pathway - cell viability counter screen (AID 743213); note: nearly all actives have a fitted effect of over 50% in size; note: potency is the fitted concentration of half-maximal effect
Method in brief: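 Viability counter-screen, qHTS format: PPARd-bla HEK293H, L165041 300 nM final, 17 h compound exposure at 37 C, CellTiter-Glo luminescence after 30 min RT.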

[4] = biological target: Bile acid receptor (Homo sapiens) (UniProt Q96RI1); test: qHTS assay to identify small molecule antagonists of the farnesoid-X-receptor (FXR) signaling pathway (AID 743217; active = well fitted inhibition curve with a large enough effect in the signal ratio in the repeat runs, not every such curve was filed as active; the % refers to the signal ratio)
Method in brief: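 Beta-lactamase reporter under UAS control in HEK 293T cells; compound exposure 16 h at 37 °C in the presence of chenodeoxycholic acid (50 uM final); signal from B/G FRET substrate after 2 h at room temperature.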

[5] = qHTS assay to identify small molecule agonists of the farnesoid-X-receptor (FXR) signaling pathway - cell viability counter screen (AID 743218); note: nearly all actives have a fitted effect of over 45% in size; note: potency is the fitted concentration of half-maximal effect
Method in brief: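 In GeneBLAzer FXR-UAS-bla HEK 293T cells, compounds act for 16 h at 37 C. Cell viability is then scored in the reporter wells by CellTiter-Glo, 30 min at RT, luminescence.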

[6] = biological target: Bile acid receptor (Homo sapiens) (UniProt Q96RI1); test: qHTS assay to identify small molecule agonists of the farnesoid-X-receptor (FXR) signaling pathway (AID 743220; active = well fitted activation curve with a large enough effect in the signal ratio in the repeat runs, not every such curve was filed as active; the % refers to the signal ratio)
Method in brief: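 Beta-lactamase reporter under UAS control in GeneBLAzer FXR HEK 293T cells (5000/well) measured with LiveBLAzer FRET substrate after 2 h at room temperature. Compound exposure lasted 16 h at 37C.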

[7] = qHTS assay to identify small molecule antagonists of the farnesoid-X-receptor (FXR) signaling pathway - cell viability counter screen (AID 743221; active = well fitted cell-killing curve with a large enough effect in the repeat runs, not every such curve was filed as active; note: nearly all actives have a fitted effect of over 50% in size)
Method in brief: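 Multiplexed counter screen: viability of FXR-bla HEK 293T cells under agonist stimulation by chenodeoxycholic acid (50 uM, final) and test compound for 16 h at 37 C, measured by CellTiter-Glo luminescence in the reporter wells.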

[8] = biological target: Vitamin D3 receptor (Homo sapiens) (UniProt P11473); test: qHTS assay to identify small molecule agonists of the vitamin D receptor (VDR) signaling pathway (AID 743222; calls by dose curve)
Method in brief: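 Agonist activity measured in VDR-bla reporter cells. Exposure 16 h, 37C, 5% CO2; detection by B/G FRET substrate, 2 h RT.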

[9] = biological target: Vitamin D3 receptor (Homo sapiens) (UniProt P11473); test: qHTS assay to identify small molecule antagonists of the vitamin D receptor (VDR) signaling pathway (AID 743223; active = well fitted inhibition curve with a large enough effect in the signal ratio in the repeat runs, not every such curve was filed as active; the % refers to the signal ratio)
Method in brief: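 Cells carrying a VDR-driven beta-lactamase reporter (VDR-bla) were co-treated with compound and 3 nM final 1alpha,25-dihydroxyvitamin D3 for 16 h at 37C; reporter activity was measured as FRET substrate fluorescence after 2 h at room temperature.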

[10] = qHTS assay to identify small molecule agonists of the vitamin D receptor (VDR) signaling pathway - cell viability counter screen (AID 743224); note: nearly all actives have a fitted effect of over 50% in size; note: potency is the fitted concentration of half-maximal effect
Method in brief: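 VDR-bla cell line, quantitative HTS format; 16 h compound incubation (37C, 5% CO2); ATP-based CellTiter-Glo luminescence measured in the reporter assay wells.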

[11] = qHTS assay to identify small molecule antagonists of the vitamin D receptor (VDR) signaling pathway - cell viability counter screen (AID 743225); note: nearly all actives have a fitted effect of over 50% in size; note: potency is the fitted concentration of half-maximal effect
Method in brief: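 HEK293T VDR-bla; cpd + 1a,25-(OH)2D3 3 nM final, 16 h 37C/5% CO2; B/G FRET substrate 2 h RT; then CellTiter-Glo 30 min RT, luminescence.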

[12] = qHTS assay to identify small molecule agonists of the NFkB signaling pathway (AID 1159509; active = well fitted curve in the direction sought with a large enough effect in the signal ratio in the repeat runs, not every such curve was filed as active; the % refers to the signal ratio; note: series mostly up to about 61 µM)
Method in brief: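 ME-180 NFkB-bla, 2,000 cells/well, overnight plating; cpd pinned in DMSO, 5 h 37 C; B/G FRET substrate 1.5 h RT; ex 405, em 460/530 nm.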

[13] = qHTS assay to identify small molecule agonists of the endoplasmic reticulum stress response signaling pathway - cell viability counter screen (AID 1159517; calls by dose curve; note: nearly all actives have a fitted effect of over 50% in size; note: potency is the fitted concentration of half-maximal effect)
Method in brief: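 CellTiter-Glo was added to wells already read for beta-lactamase FRET, and luminescence was recorded 30 min later. Cells: ESRE-bla HeLa, 1,500 per well, compound exposure 5 hr at 37 C.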

[14] = qHTS assay to identify small molecule antagonists of the retinoid-related orphan receptor gamma (ROR-gamma) signaling pathway - cell viability counter screen (AID 1159520); note: nearly all actives have a fitted effect of over 50% in size
Method in brief: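 Tet-on ROR gamma CHO cells (1,000/well) were plated 4 hr, given compounds in DMSO for 2 hr at 37 C, then induced with 1 uM final doxycycline for 16 hr. Viability was read as ATP by CellTiter-Glo luminescence after 30 min.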

[15] = biological target: Nuclear receptor ROR-gamma (Homo sapiens) (UniProt P51449); test: qHTS assay to identify small molecule antagonists of the retinoid-related orphan receptor gamma (ROR-gamma) signaling pathway (AID 1159521; note: nearly all actives have a fitted effect of over 50% in size; note: potency is the fitted concentration of half-maximal effect)
Method in brief: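 Cells were plated, rested 4 h at 37 C, exposed to compounds for 2 h, then given 1 uM final doxycycline hyclate to induce RORγ expression. After 16 h, ONE-Glo luminescence from the ROR response element reporter was measured.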

[16] = qHTS assay to identify small molecule agonists of the AP-1 signaling pathway - cell viability counter screen (AID 1159525; calls by dose curve; note: nearly all actives have a fitted effect of over 55% in size; note: potency is the fitted concentration of half-maximal effect)
Method in brief: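 ME-180 AP-1-bla, 2500 cells/well, Opti-MEM + 0.5% dialyzed FBS; overnight 37 °C; cpd 15-pt titration, 5 h 37 °C; CellTiter-Glo 30 min RT; luminescence read; normalised to TOAB and DMSO controls.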

[17] = qHTS assay to identify small molecule agonists of the AP-1 signaling pathway (AID 1159526; calls by dose curve)
[18] = biological target: Peroxisome proliferator-activated receptor delta (Homo sapiens) (UniProt Q03181); test: qHTS assay to identify small molecule antagonists of the peroxisome proliferator-activated receptor delta (PPARd) signaling pathway (AID 743215; active = well fitted inhibition curve with a large enough effect in the signal ratio in the repeat runs, not every such curve was filed as active; the % refers to the signal ratio;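 note: cells stimulated with agonist L165041 at 300 nM final during compound exposure; series mostly up to about 62 µM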)
Method in brief: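 Antagonist-mode beta-lactamase reporter screen: HEK293H cells with UAS-bla under PPARd control, stimulated by 300 nM L165041 (final) alongside test compound for 17 h at 37 C, then FRET fluorescence after 2 h substrate incubation.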

[19] = qHTS assay to identify small molecule agonists of the endoplasmic reticulum stress response signaling pathway (AID 1159516; active = well fitted activation curve with a large enough effect in the signal ratio in the repeat runs, not every such curve was filed as active; the % refers to the signal ratio; note: potency is the fitted concentration of half-maximal effect)
Method in brief: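 ER stress element reporter (bla) in HeLa. 1,500 cells/well, overnight attachment; 5 hr compound; 2 hr RT substrate; dual-emission fluorescence.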

Chain of Vitamin D3 receptor (Homo sapiens) (P11473 whole entry, looked up): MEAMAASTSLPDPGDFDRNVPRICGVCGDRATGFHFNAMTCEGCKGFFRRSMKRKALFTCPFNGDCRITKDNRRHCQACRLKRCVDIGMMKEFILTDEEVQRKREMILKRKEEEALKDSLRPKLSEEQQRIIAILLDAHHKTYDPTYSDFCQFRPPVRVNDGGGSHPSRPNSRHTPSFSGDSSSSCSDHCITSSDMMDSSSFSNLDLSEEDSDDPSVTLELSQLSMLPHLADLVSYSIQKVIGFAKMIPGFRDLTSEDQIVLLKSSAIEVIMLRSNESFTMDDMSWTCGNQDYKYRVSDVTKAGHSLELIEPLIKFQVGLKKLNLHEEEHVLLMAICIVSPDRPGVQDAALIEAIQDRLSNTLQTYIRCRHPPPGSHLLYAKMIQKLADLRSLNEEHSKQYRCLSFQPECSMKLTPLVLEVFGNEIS
Chain of Bile acid receptor (Homo sapiens) (Q96RI1 whole entry, looked up): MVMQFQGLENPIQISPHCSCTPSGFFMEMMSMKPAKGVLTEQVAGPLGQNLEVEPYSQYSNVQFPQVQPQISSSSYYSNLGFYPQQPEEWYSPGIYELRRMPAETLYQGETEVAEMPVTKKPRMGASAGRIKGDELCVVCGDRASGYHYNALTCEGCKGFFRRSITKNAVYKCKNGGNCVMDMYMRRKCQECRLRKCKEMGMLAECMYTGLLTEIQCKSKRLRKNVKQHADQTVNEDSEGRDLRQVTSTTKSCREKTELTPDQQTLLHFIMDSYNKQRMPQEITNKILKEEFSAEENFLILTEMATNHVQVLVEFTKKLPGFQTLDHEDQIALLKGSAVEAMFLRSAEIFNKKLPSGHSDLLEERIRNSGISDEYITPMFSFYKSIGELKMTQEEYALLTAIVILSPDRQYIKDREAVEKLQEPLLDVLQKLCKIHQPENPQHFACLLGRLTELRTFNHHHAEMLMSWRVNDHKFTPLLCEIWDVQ
Chain of Peroxisome proliferator-activated receptor delta (Homo sapiens) (Q03181 whole entry, looked up): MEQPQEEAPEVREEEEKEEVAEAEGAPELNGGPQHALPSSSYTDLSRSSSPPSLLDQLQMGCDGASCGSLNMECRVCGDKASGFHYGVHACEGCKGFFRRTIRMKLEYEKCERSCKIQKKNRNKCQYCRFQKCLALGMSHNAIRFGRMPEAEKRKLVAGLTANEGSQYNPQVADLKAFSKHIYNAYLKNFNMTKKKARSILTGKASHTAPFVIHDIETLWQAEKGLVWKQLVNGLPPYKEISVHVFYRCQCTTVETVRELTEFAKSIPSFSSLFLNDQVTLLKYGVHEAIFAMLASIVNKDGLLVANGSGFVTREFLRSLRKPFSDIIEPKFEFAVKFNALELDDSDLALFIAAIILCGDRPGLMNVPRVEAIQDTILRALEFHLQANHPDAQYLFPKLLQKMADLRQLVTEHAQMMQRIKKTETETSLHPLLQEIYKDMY

Row | Compound | Potency [1] | Potency [2] | Potency [3] | Potency [4] | Potency [5] | Potency [6] | Potency [7] | Potency [8] | Potency [9] | Potency [10] | Potency [11] | Potency [12] | Potency [13] | Potency [14] | Potency [15] | Potency [16] | Potency [17] | Potency [18] | Potency [19]
1 | Cc1cc(C)cc(N)c1 | inactive | inactive | inactive | inactive | inactive | inactive | inactive | inactive | inactive | inactive | inactive | inactive | inactive | inactive | inactive | inactive | inactive |  | 
2 | CC/C=C1/OC(=O)c2ccccc21 | inactive | inactive | inactive |  |  |  | inactive | inactive | inactive | inactive | inactive | inactive | inactive | inactive | inactive |  |  | inactive | 
3 | CC[C@]1(O)C[C@H]2CN(CCc3c([nH]c4ccccc34)[C@@](C(=O)OC)(c3cc4c(cc3OC)N(C=O)[C@H]3[C@@](O)(C(=O)OC)[C@H](OC(C)=O)[C@]5(CC)C=CCN6CC[C@]43[C@@H]65)C2)C1 | inactive | inactive | inactive |  | inactive |  | inactive |  |  |  | inactive | inactive | inactive | inactive |  | inactive |  | inactive | 
4 | O=C=Nc1ccc(Cl)c(Cl)c1 |  | inactive |  | inactive | 30.4 µM (active) |  |  |  | inactive |  |  | inactive | inactive | inactive | inactive |  | inactive | inactive | 
5 | CC(C)c1nc(CN(C)C(=O)N[C@H](C(=O)N[C@@H](Cc2ccccc2)C[C@H](O)[C@H](Cc2ccccc2)NC(=O)OCc2cncs2)C(C)C)cs1 | 29.8 µM (active) |  |  |  |  |  |  |  |  | inactive |  | inactive | 15.1 µM (active) | inactive | inactive | 19 µM (active) | inactive |  | 
6 | COc1ccccc1NC(=O)c1cc2ccccc2cc1O |  |  | 43.6 µM (active) |  |  |  |  |  |  | 21.9 µM (active) | 38.9 µM (active) | inactive | inactive |  |  | inactive | inactive |  | inactive
7 | OCCOCC#CCOCCO | inactive | inactive | inactive |  | inactive |  |  | inactive |  | inactive | inactive | inactive | inactive |  | inactive | inactive | inactive |  | 49 µM (active)
8 | Clc1ccc(Nc2nnc(Cc3ccncc3)c3ccccc23)cc1 | inactive |  | inactive |  |  | inactive |  |  | inactive |  |  | inactive | inactive |  |  | inactive | inactive |  | inactive
9 | C1COC1 | inactive | inactive | inactive | inactive | inactive | inactive | inactive | inactive | inactive | inactive | inactive | inactive |  | inactive | inactive | inactive | inactive | inactive | inactive
10 | C=C(C)C(=O)OCCCCCCCCCCCCC | inactive | inactive |  |  | inactive |  | inactive |  |  | inactive | inactive | inactive |  | inactive | inactive | inactive | inactive |  | inactive
11 | CC(C)=CCC/C(C)=C/CC/C(C)=C/C(=O)OCC(=O)[C@@]1(O)CC[C@H]2[C@@H]3CCC4=CC(=O)C=C[C@]4(C)[C@H]3[C@@H](O)C[C@@]21C | 23.7 µM (active) |  |  |  |  |  |  |  |  | 26.6 µM (active) |  | inactive | inactive | inactive | 6.68 µM (active) |  | inactive |  | 
